Hits are enriched below; roughly 1.2% of the tested compounds scored in any of these assays.
RGS8-Gao: human RGS8-Galphao interaction regulation | P09471 | multiplexed bead flow cytometry, RGS8-Galphao binding; actives lie on both sides | response (percent of control binding), % at 10 µM | hit rate 0.34% among 220,000 | AID 1423; in the data active = response below about 60% or above about 140%; inactive = in between;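 also: Galphao activated as the GDP aluminium fluoride complex binding bead-coupled RGS8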
Target sequence (P09471 whole entry, looked up): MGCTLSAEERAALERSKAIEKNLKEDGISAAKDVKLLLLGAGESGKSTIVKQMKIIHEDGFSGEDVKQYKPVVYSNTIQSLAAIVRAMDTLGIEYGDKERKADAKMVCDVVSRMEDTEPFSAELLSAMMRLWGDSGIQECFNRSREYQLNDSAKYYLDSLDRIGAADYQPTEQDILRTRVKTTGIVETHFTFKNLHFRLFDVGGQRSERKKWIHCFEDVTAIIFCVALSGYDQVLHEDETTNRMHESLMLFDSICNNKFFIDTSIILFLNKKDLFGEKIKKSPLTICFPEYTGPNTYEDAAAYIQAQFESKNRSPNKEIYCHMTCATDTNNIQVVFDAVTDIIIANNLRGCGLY
RGS4-Gao reg: modulates binding of RGS4 to human Galphao; Multiplexed bead flow cytometry; actives lie on both sides; binding response (% of control), % at 10 µM; hit rate 0.33% among 220,000; in the data active = binding response below about 49% or above about 150%; inactive = in between;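 also: fluorescent Galphao activated with aluminum fluoride binding bead-coupled RGS4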
RGS7-Gao reg: human RGS7-Galphao interaction regulation; P09471; Multiplexed bead flow cytometry, RGS7-Galphao binding; actives lie on both sides; binding response (% of control), % at 10 µM; hit rate 0.35% among 220,000; AID 1439; in the data active = binding response below about 49% or above about 150%; inconclusive = no clear call, values can overlap the other calls; inactive = in between;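 also: fluorescent Galphao held in activated GDP-AlF4 state binding bead-coupled RGS7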
Avidin fluor: avidin bead compound fluorescence profile; hit rate 0.38% among 220,000; Avidin beads, compound fluorescence 488/530 nm, flow cytometry; active compounds read high; fluorescence (KMESF) at 10 µM; in the data active = fluorescence above about 47
GSH bead fluor: compound fluoresces at 488/530 nm on GSH beads; GSH beads flow cytometry, compound fluorescence 488/530 nm; active compounds read high; fluorescence (KMESF) at 10 µM; hit rate 0.25% among 190,000; in the data active = fluorescence above about 89;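 also: glutathione beads carrying GST-tagged Bcl family fusion proteins plus one bare bead set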
RGS16-Gao: modulates binding between human RGS16 and Galphao. bead-based flow cytometry RGS16-Galphao binding, fluorescence; actives lie on both sides. binding response (% of control), % at 10 µM. hit rate 0.38% among 220,000;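 also: Galphao activated by GDP with aluminum fluoride before binding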
RGS4-Gao HTS: RGS4-Galphao interaction regulator (human); shares compounds with RGS16-Gao; multiplexed bead flow cytometry, RGS–Galpha-o binding; RGS4–Galpha-o binding response, % at 10 µM; hit rate 99% among 1,600; AID 1504;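 also: fluorescently labeled Galpha-o bound to GDP with aluminium fluoride binding biotinylated RGS beads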
Target sequence (P09471 whole entry, looked up): as above
Target sequence (P49798 whole entry, looked up): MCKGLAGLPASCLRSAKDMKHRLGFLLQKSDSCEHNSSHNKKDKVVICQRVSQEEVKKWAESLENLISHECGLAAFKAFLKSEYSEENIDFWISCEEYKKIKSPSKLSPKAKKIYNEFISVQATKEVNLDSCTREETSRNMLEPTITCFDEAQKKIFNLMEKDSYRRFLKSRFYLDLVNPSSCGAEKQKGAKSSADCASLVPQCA
Biotin-avidin: biotin-avidin bead binding disruption counter-screen; shares compounds with RGS16-Gao; streptavidin beads, fluorescein-biotin binding, flow cytometry; inhibition, % at 10 µM; 1,700 tested, under 10 active; AID 1783;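 active = inhibition above 50%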;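 also: median green fluorescence of gated singlet beads compared with DMSO control wells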
RGS8-Gao confirm: confirmation of regulators of human RGS8-Galphao interaction; shares compounds with RGS16-Gao; binding response (% of control), % at 10 µM; bead-based flow cytometry RGS8-Galphao binding, fluorescence; actives lie on both sides; hit rate 3% among 1,700; in the data active = binding response below about 72% or above about 130%; inactive = in between;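 also: Galphao activated as GDP AlF4 complex before binding bead RGS8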
RGS7-Gao single: confirmation of regulators of human RGS7-Galphao interaction. hit rate 7.8% among 1,700. bead-based flow cytometry RGS7-Galphao binding; actives lie on both sides. shares compounds with RGS16-Gao. response (percent of control binding), % at 10 µM; in the data active = response below about 75% or above about 130%; inactive = in between;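 also: fluorescent Galphao activated with GDP and aluminum fluoride binding bead-coupled RGS7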
RGS16-Gao conf: RGS16-Galphao interaction regulation, single point confirmation | shares compounds with RGS16-Gao | bead-based flow cytometry, RGS16-Galphao binding; actives lie on both sides | response (% of control binding), % at 10 µM | hit rate 4% among 1,700; in the data active = response below about 74% or above about 130%; inactive = in between;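 also: Galphao activated as the GDP aluminium fluoride complex binding bead-coupled RGS16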
RGS4-Gao confirm: RGS4-Galphao interaction regulation, single point confirmation; shares compounds with RGS16-Gao; hit rate 4% among 1,700; binding response (% of control), % at 10 µM; RGS4-Galphao binding, multiplexed bead flow cytometry; actives lie on both sides; in the data active = binding response below about 74% or above about 130%; inactive = in between
RGS19-Gao conf: RGS19-Galphao interaction regulation, single point confirmation. hit rate 5% among 1,700. bead-based flow cytometry RGS19-Galphao binding; actives lie on both sides. shares compounds with RGS16-Gao. AID 1841. response (percent of control binding), % at 10 µM; in the data active = response below about 50% or above about 160%; inactive = in between
Of the large screens only hits and unclear results are named; the others gave an inactive call (follow-up assays come after a bar, where shown); [ ] = another dose, or the depositor's remark. Unless noted, no rule for the calls is given here.

O=C(NCC1CCCO1)C(c1cccs1)N(Cc1ccccc1Cl)C(=O)c1ccc(-c2ccccc2)[nH]1 (stereo not drawn)	RGS16-Gao 178[activator] | RGS4-Gao HTS 99 | Biotin-avidin inactive | RGS8-Gao confirm inactive | RGS7-Gao single inactive | RGS16-Gao conf inactive | RGS4-Gao confirm inactive | RGS19-Gao conf inactive
COc1ccc(NC(=O)Nc2cccc(C(F)(F)F)c2)cn1	RGS7-Gao reg inconclusive
CCOC(=O)N1CCC(NC(=O)c2cccnc2SC)CC1	none (no result: RGS8-Gao, RGS4-Gao reg, RGS7-Gao reg, Avidin fluor, RGS16-Gao) | Biotin-avidin inactive | RGS8-Gao confirm inactive | RGS7-Gao single inactive | RGS16-Gao conf inactive | RGS4-Gao confirm inactive | RGS19-Gao conf inactive
Clc1ccccc1CN1CCN(/N=C/C=C/c2ccco2)CC1	RGS7-Gao reg inconclusive (no result: GSH bead fluor)
CCOc1ccc(S(=O)(=O)N/N=C(\C)C2CCCCC2)cc1	RGS16-Gao 14 | RGS4-Gao HTS 101 | Biotin-avidin inactive | RGS8-Gao confirm inactive | RGS7-Gao single inactive | RGS16-Gao conf inactive | RGS4-Gao confirm inactive | RGS19-Gao conf inactive
COc1ccc(CNC(=O)c2c(F)c(F)c(F)c(F)c2F)cc1	RGS8-Gao 58 | RGS4-Gao HTS 93 | Biotin-avidin inactive | RGS8-Gao confirm inactive | RGS7-Gao single inactive | RGS16-Gao conf inactive | RGS4-Gao confirm inactive | RGS19-Gao conf inactive
Cc1ccc(NC(=O)C(C)NC(=O)OCc2ccccc2)cc1C (stereo not drawn)	RGS7-Gao reg inconclusive (no result: GSH bead fluor)
S=C1NC(c2ccccc2)N2C(=S)NC(c3ccccc3)N12 (stereo not drawn)	none
CCOC(=O)N/N=C\c1ccc(-c2cccc(C(F)(F)F)c2)o1	none
CCN1CCCC1CNC(=O)C(=O)Nc1ccccc1OC (stereo not drawn)	RGS7-Gao reg 153[activator], Avidin fluor 62 | RGS4-Gao HTS 101
Cc1ccc2nc(C)c3c(c2c1)COC3	RGS8-Gao 17, RGS4-Gao reg -73, RGS7-Gao reg -40 | Biotin-avidin inactive | RGS8-Gao confirm inactive | RGS7-Gao single inactive | RGS16-Gao conf inactive | RGS4-Gao confirm inactive | RGS19-Gao conf inactive
O=C(N/N=C/c1cc2c3c(c1O)CCCN3CCC2)c1ccccc1O	RGS8-Gao 43, RGS4-Gao reg 25, RGS7-Gao reg 15 | Biotin-avidin inactive | RGS8-Gao confirm inactive | RGS7-Gao single inactive | RGS16-Gao conf inactive | RGS4-Gao confirm inactive | RGS19-Gao conf inactive
CCn1c(SCc2cccc(C(F)(F)F)c2)nnc1-c1ccco1	RGS8-Gao 48, RGS4-Gao reg 46, RGS7-Gao reg 42 | Biotin-avidin inactive | RGS8-Gao confirm inactive | RGS7-Gao single inactive | RGS16-Gao conf inactive | RGS4-Gao confirm inactive | RGS19-Gao conf inactive
COc1ccc(CCNC(=O)/C(=C/c2cccnc2)NC(=O)c2ccccc2)cc1	RGS16-Gao 226[activator] | RGS4-Gao HTS 110 | Biotin-avidin inactive | RGS8-Gao confirm inactive | RGS7-Gao single inactive | RGS16-Gao conf inactive | RGS4-Gao confirm inactive | RGS19-Gao conf inactive
O=C(CN1C(=O)CC(c2ccccc2)=Nc2ccccc21)NCc1ccco1	RGS8-Gao 4.7, RGS4-Gao reg 3.2, RGS7-Gao reg 1.6, RGS16-Gao -0.5 | Biotin-avidin inactive | RGS8-Gao confirm inactive | RGS7-Gao single inactive | RGS16-Gao conf inactive | RGS4-Gao confirm inactive | RGS19-Gao conf inactive
CCOc1ccc(CCNC(=O)c2cc3sccc3n2C)cc1OCC	RGS8-Gao 142[activator], RGS4-Gao reg 155[activator] | Biotin-avidin inactive | RGS8-Gao confirm inactive | RGS7-Gao single inactive | RGS16-Gao conf inactive | RGS4-Gao confirm inactive | RGS19-Gao conf inactive
CCn1c(SCC(=O)Nc2nc3ccc(C)cc3s2)nc2c(c1=O)SC(C)C2 (stereo not drawn)	RGS7-Gao reg 158[activator], Avidin fluor 117 | RGS4-Gao HTS 112
COc1ccc(OCC(=O)N2CCN(c3nnc(-c4ccccc4)c4ccccc34)CC2)cc1	RGS8-Gao 22, RGS4-Gao reg 12, RGS7-Gao reg 15, RGS16-Gao 8.3 | Biotin-avidin inactive | RGS8-Gao confirm inactive | RGS7-Gao single inactive | RGS16-Gao conf inactive | RGS4-Gao confirm inactive | RGS19-Gao conf inactive
Cc1ccc(C(=O)Nc2nc(COc3ccccc3)cs2)s1	none (no result: RGS8-Gao, RGS4-Gao reg, RGS7-Gao reg, Avidin fluor, RGS16-Gao) | Biotin-avidin inactive | RGS8-Gao confirm inactive | RGS7-Gao single inactive | RGS16-Gao conf inactive | RGS4-Gao confirm inactive | RGS19-Gao conf inactive
Cc1nc2ccccc2cc1C(=O)Nc1ccccc1Cl	RGS7-Gao reg 157[activator] | RGS4-Gao HTS 148 | Biotin-avidin inactive | RGS8-Gao confirm inactive | RGS7-Gao single inactive | RGS16-Gao conf inactive | RGS4-Gao confirm inactive | RGS19-Gao conf inactive
CSCC[C@H](NC(=O)COc1ccc(Cl)cc1)c1nc2ccccc2[nH]1	RGS16-Gao 203[activator] | RGS4-Gao HTS 112 | Biotin-avidin inactive | RGS8-Gao confirm inactive | RGS7-Gao single inactive | RGS16-Gao conf inactive | RGS4-Gao confirm inactive | RGS19-Gao conf inactive
O=C(CCc1nnc(CCCCc2ccccc2)o1)N1CCC(N2CCCC2)CC1	none
Cc1ccccc1C1CC(c2cccs2)Nc2nnnn21 (stereo not drawn)	RGS7-Gao reg inconclusive
CC1CCc2c(C(=O)Nc3ccc(N4CCOCC4)cc3)csc2C1 (stereo not drawn)	none
CCc1nnc(NC(=O)CSc2nc3cc(OC)ccc3cc2C)s1	none
COC(=O)C(O)(NC(=O)c1ccncc1)C(F)(F)F (stereo not drawn)	RGS7-Gao reg inconclusive (no result: GSH bead fluor)

Assay outcomes (PubChem)
